BLM inh-1: blocks DNA unwinding by human BLM helicase; P54132; recombinant BLM DNA unwinding, fluorescence dequenching; Potency, µM (doses to about 56.1 µM), most hits filed as inhibitors; 350,000 tested, 0.2% active; AID 2528; note: nearly all actives have a fitted effect of over 35% in size
GLS inh: blocks human kidney-isoform glutaminase activity; GLS enzymatic activity, qHTS titration; O94925; 410,000 tested, 0.21% active; Potency, µM (titrated, usually from 45.5 µM), actives largely listed as inhibitors
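Glutamate formation by hKGA was monitored fluorometrically using coupled glutamate oxidase, HRP and Amplex Red. Substrate was added as 1 mM L-glutamine solution; incubation was 30 min at RT after an initial read.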
Tb PGK inh: blocks T. brucei phosphoglycerate kinase | P07378 | PGK/GAPDH coupled, Kinase-Glo luminescence, 60 min | Potency, µM (highest dose often 57.5 µM), usual class: inhibitors | 380,000 tested, 0.043% active; note: nearly all actives have a fitted effect of over 60% in size
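Recombinant glycosomal PGK reaction used 1,3-bisphosphoglycerate generated in-well by GAPDH (100nM final) in 100mM TEA pH 7.6, 5mM MgCl2, 0.01% Tween-20. After 60 minutes at room temperature, ATP was read by Kinase-Glo Plus luminescence end-point.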
TDP1 inh: inhibitors of human tyrosyl-DNA phosphodiesterase TDP1; AID 485290; recombinant TDP1, AlphaScreen DNA substrate cleavage; Potency, µM (highest dose often 130 µM), hits mostly inhibitors; Q9NUW8; 350,000 tested, 0.28% active; note: nearly all actives have a fitted effect of over 40% in size
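Steps: enzyme plus compound, 15 min RT; add biotin/phosphotyrosine-FITC oligonucleotide (15 nM final), react 5 min; add donor/acceptor beads (10 ug/ml final), 10 min; read AlphaScreen. Tdp1 at 1 nM final.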
APE1 inh-1: APE1 (human) endonuclease inhibition | AID 2517 | P27695 | Potency, µM (highest dose often 65.8 µM), most hits filed as inhibitors | 350,000 tested, 0.35% active | recombinant APE1, TAMRA/BHQ-2 abasic DNA cleavage fluorescence; note: nearly all actives have a fitted effect of over 55% in size
Target sequence (P27695 whole entry, looked up): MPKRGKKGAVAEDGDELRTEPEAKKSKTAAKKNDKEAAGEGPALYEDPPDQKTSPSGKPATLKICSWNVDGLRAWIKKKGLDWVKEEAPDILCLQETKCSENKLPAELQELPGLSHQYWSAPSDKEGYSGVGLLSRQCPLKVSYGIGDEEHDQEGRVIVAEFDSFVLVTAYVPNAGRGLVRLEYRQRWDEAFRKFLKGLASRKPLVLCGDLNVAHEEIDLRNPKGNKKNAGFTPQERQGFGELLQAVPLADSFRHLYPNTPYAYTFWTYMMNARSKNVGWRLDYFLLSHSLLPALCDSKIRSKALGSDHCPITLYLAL
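APE1 at 0.75 nM final was preincubated with compound 15 min at room temperature, then 50 nM double-stranded THF abasic-site substrate (5'-TAMRA/3'-BHQ-2) was added. Fluorescence (ex 525/em 598 nm) was read kinetically; third-minus-first read gave activity.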
RECQ1 inh-1: inhibitors of human RECQ1 DNA helicase. P46063. 240,000 tested, 0.54% active. Potency, µM (highest dose often 57.3 µM), hits mostly inhibitors. AID 2549. RECQ1 DNA unwinding, red fluorescence kinetic read; note: nearly all actives have a fitted effect of over 30% in size
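RECQ1T1 50 nM; forked duplex (20 bp + 30-nt ss tails) 200 nM, ATP 2 mM final; pH 8.0, 2 mM MgCl2, 2.5 ug/ml poly(dI-dC); 15 min compound preincubation; discontinuous kinetic read over 2 h at RT.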
DNA dye displace: counter-screen for APE1 inhibitors: DNA dye displacement | shares compounds with APE1 inh-1 | DNA fluorescent dye displacement counterscreen, fluorescence | Potency, µM (top dose mostly 28.5 µM), hits mostly inhibitors | 480 tested, 7% active | AID 2564;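 note: loss of thiazole orange fluorescence as the dye is displaced from duplex DNA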
EndoIV counter: blocks E. coli endonuclease IV DNA cleavage | 560 tested, 4% active | Potency, µM (titrated, usually from 27.1 µM), actives largely listed as inhibitors | shares compounds with APE1 inh-1 | E. coli Endo IV, fluorogenic AP-site DNA cleavage
APE1 inh-2: confirmation of inhibitors of human APE1 endonuclease | shares compounds with APE1 inh-1 | purified APE1, fluorogenic abasic-site DNA cleavage | Potency, µM (highest dose often 57.1 µM), actives largely listed as inhibitors | 750 tested, 44% active | AID 2572; note: nearly all actives have a fitted effect of over 30% in size
APE1 FP inh: compounds that displace a DNA probe from human APE1; 480 tested, 7% active; Potency, µM (doses to about 28.5 µM), most hits filed as inhibitors; AID 2573; shares compounds with APE1 inh-1; APE1 binding to TAMRA-labelled double-stranded DNA, fluorescence polarization displacement
BLM inh-2: BLM (human) helicase inhibition, confirmation. AID 2585. Potency, µM, most hits filed as inhibitors. shares compounds with BLM inh-1. 220 tested, 40% active. BLM DNA unwinding, fluorescence quenching, biochemical;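 note: strand separation dequenches TAMRA so unwinding raises red fluorescence; series mostly up to about 69 µM; nearly all actives have a fitted effect of over 45% in size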
RECQ1 inh conf: confirmation of human RECQ1 helicase inhibitors; shares compounds with RECQ1 inh-1; RECQ1 helicase DNA unwinding, fluorescence; Potency, µM (series often up to 229 µM), actives largely listed as inhibitors; 610 tested, 28% active; AID 2708; note: nearly all actives have a fitted effect of over 45% in size
RECQ1 ADP FP: counter-screen for RECQ1 inhibitors: ADP displacement; shares compounds with RECQ1 inh-1; ADP fluorescence polarization displacement counterscreen; Potency, µM (top dose mostly 228 µM), actives largely listed as inhibitors; 530 tested, 27% active; AID 2711; note: nearly all actives have a fitted effect of over 45% in size
RECQ1 inh-2: RECQ1 helicase inhibition confirmed, round 2; shares compounds with RECQ1 inh-1; recombinant RECQ1 DNA unwinding, red fluorescence; Potency, µM (top dose mostly 119 µM), hits mostly inhibitors; 1,100 tested, 15% active; AID 504841; note: nearly all actives have a fitted effect of over 50% in size
Each line names hits and unclear results; the compound was inactive in the other large screens (follow-up assays come after a bar, where shown); ! = repeats disagree. This is a sample that favours compounds with a hit; in the whole collection about 0.85% have one here. Calls come from the whole dose curve; as a rule, active = well fitted curve in the direction sought with a large enough effect; inconclusive = small, poorly fitted or top-dose-only effect, or another doubt; inactive = no such curve, though single readings can be large; an effect the other way counts as inactive or inconclusive.

CN(C)C(=O)Nc1cccc(C(F)(F)F)c1	none (no result: BLM inh-1, GLS inh, Tb PGK inh)
CN(C)c1ccc(N)cc1	none (no result: BLM inh-1, GLS inh, Tb PGK inh)
O=C(O)CBr	none (no result: BLM inh-1, GLS inh, Tb PGK inh)
Cc1cccn2c(=O)c(C=Nc3ccccc3)c(NCc3ccco3)nc12	APE1 inh-1 inconclusive, RECQ1 inh-1 inconclusive | RECQ1 inh-2 inactive
CC(=O)Nc1ccc(N=Cc2c(O)n(Cc3ccco3)c(=O)[nH]c2=O)cc1	BLM inh-1 inconclusive, TDP1 inh 17.8µM, APE1 inh-1 inconclusive, RECQ1 inh-1 inconclusive | APE1 inh-2 inactive | RECQ1 inh-2 inconclusive
COc1cc(-c2oc3cc(O)cc(O)c3c(=O)c2O)ccc1O	APE1 inh-1 inconclusive (no result: GLS inh, Tb PGK inh)
CCc1nnc(NC(=O)CSc2ccc(-c3ccco3)nn2)s1	BLM inh-1 14.1µM, TDP1 inh 22.4µM, APE1 inh-1 inconclusive, RECQ1 inh-1 inconclusive | APE1 inh-2 inconclusive | BLM inh-2 inconclusive | RECQ1 inh-2 inactive
CCCCn1c(=O)c(C=Nc2ccc(Cl)cc2)c(O)n(Cc2ccco2)c1=O	APE1 inh-1 inconclusive
CCCN(CCC)CCc1ccc(O)c(O)c1	none (no result: BLM inh-1, GLS inh, Tb PGK inh)
Cc1cccc(N)c1C	none (no result: BLM inh-1, GLS inh, Tb PGK inh)
CCCCn1c(NS(=O)(=O)c2ccccc2)c(C(=O)OCC)c2nc3ccccc3nc21	BLM inh-1 1.41µM | BLM inh-2 inactive
CC(N)[C@H](O)c1ccc(O)c(O)c1 (some centres undefined)	TDP1 inh inconclusive, APE1 inh-1 1µM, RECQ1 inh-1 6.31µM (no result: BLM inh-1, GLS inh, Tb PGK inh) | DNA dye displace inactive | EndoIV counter inactive | APE1 inh-2 inactive | APE1 FP inh inactive | RECQ1 inh conf inactive | RECQ1 ADP FP 12.6µM
C[C@@H](N)[C@@H](O)c1ccc(O)c(O)c1	GLS inh inconclusive, TDP1 inh inconclusive, RECQ1 inh-1 2.51µM (no result: Tb PGK inh, APE1 inh-1) | DNA dye displace inactive | EndoIV counter inactive | APE1 inh-2 inactive | APE1 FP inh inactive | RECQ1 inh conf inactive | RECQ1 ADP FP inconclusive
O=c1c(O)c(-c2ccc(O)c(O)c2)oc2cc(O)cc(O)c12	Tb PGK inh inconclusive, APE1 inh-1 1.26µM!, RECQ1 inh-1 1.78µM! | EndoIV counter inactive | APE1 inh-2 inactive | RECQ1 inh conf inconclusive | RECQ1 ADP FP 12.6µM
CCCC[N+](=O)[O-]	none (no result: BLM inh-1, GLS inh, Tb PGK inh)
C[C@H](N)[C@H](O)c1ccc(O)c(O)c1	TDP1 inh inconclusive, APE1 inh-1 0.794µM, RECQ1 inh-1 1.78µM (no result: GLS inh, Tb PGK inh) | DNA dye displace inactive | EndoIV counter inactive | APE1 inh-2 inactive | APE1 FP inh inactive | RECQ1 inh conf inactive | RECQ1 ADP FP 11.2µM
COc1ccc(OC)c(C(O)C(C)N)c1 (centres undefined)	none

From PubChem
